The values below come from PubChem BioAssay AID504692 (The Scripps Research Institute Molecular Screening Center, 2011).

Where “and” joins values, the source holds several entries; their conditions need not be identical. Identical values can stand only once. Hit rate of the full screen: of about 340,000 compounds, about 2,000 (0.59%) were called active. Rule as the data show it: active = activation mostly above about 9.5% (no sharp cut-off); inactive = mostly below about 7.6%. The list comes from a sample in which actives are over-represented; it also holds similar structures and randomly drawn compounds.

The target in this assay is 5-hydroxytryptamine receptor 5A (Homo sapiens) (UniProt P47898). Description: HTR5A agonists in luminescence cell assay, primary screen, counter-screen for OPRM1-OPRD1 heterodimer agonist project, full-deck HTS (AID 504692).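 Also: 0% = cells with vehicle only and 100% = reference agonist.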 The settings on record: cell-based, at 9.3 µM, active compounds read high. In general terms: A counterscreen serves to expose hits that act by an unwanted route or on another target.
Chain of 5-hydroxytryptamine receptor 5A (Homo sapiens) (P47898 whole entry, looked up): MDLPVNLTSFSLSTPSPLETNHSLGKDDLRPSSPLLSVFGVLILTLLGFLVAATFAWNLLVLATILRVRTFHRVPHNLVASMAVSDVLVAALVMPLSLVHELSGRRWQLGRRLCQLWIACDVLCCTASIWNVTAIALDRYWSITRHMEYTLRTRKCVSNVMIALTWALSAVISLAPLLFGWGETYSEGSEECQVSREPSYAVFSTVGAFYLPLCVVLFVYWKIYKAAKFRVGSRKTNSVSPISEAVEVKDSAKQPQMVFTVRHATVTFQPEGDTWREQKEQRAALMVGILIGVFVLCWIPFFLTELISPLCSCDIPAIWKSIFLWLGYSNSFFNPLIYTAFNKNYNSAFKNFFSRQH
On to `COC1C(O)C(C)OC(OC2CCC3(C=O)C(CCC4C3CCC3(C)C(C5=CC(=O)OC5)CCC43O)C2)C1O` (stereo not given), for which the activation was 20% (active). The figure for `C[C@]12CC[C@H](O)C[C@H]1CC[C@@H]1C2CC[C@]2(C)[C@@H](C3=CC(=O)OC3)[C@@H](O)C[C@]12O` (stereo not given in full) is 16.5% (inactive).

As to `Oc1ccc2c3c1OC1[C@H](O)CC[C@@]4(O)[C@@H](C2)N(CC2CC2)CC[C@]314` (stereo not given in full), the activation was 2.68% (inactive) and -1.51% (inactive). On to `CCOP(=O)(OCC)C(O)c1ccc(OC)cc1OC` (stereo not given), for which the activation is -1.32% (inactive). Next, `Cc1ccc(-c2cc(C(=O)N3CCC4(CC3)OCCO4)no2)cc1`: 1.14% (inactive); `CCOC(=O)c1c(C)c(C(=O)N2CCC3(CC2)OCCO3)c(C)n1CC`: 10.3% (active). Next, `CC[N+](CC)(CC)CCCCCCCCCC[N+](CC)(CC)CC`: 2.35% (inactive); `C/C=C/CC1(CC)C(=O)NC(=S)NC1=O`: 0.5% (inactive). The figure for `COC(=O)C(O)(c1ccc(NC(=O)c2ccco2)c(OC)c1)C(F)(F)F` (stereo not given) is -2.39% (inactive); for `Cc1cc(C(=O)OCC(=O)Nc2c(F)cccc2F)c(C)n1C1CC1` it is -0.58% (inactive); for `CN(C)C(=O)Oc1cc(=O)n2c3c(cccc13)CCC2` it is 2.56% (inactive).

Regarding `COc1ccc(S(=O)(=O)NCc2ccc(C(=O)N3CCC4(CC3)OCCO4)cc2)cc1`, the activation is 3.27% (inactive). Next, `CCCCCCCCCCCCn1ccc(=N)cc1`: 14.5% (active). On to `CC(C)Oc1cccc(C(=O)C2CCCN(C3CCOCC3)C2)c1` (stereo not given), for which the activation was 3.38% (inactive). As for `O=C(Cc1ccccc1)N1CCN(C2CCCCCC2)CC1`, the activation is 1.91% (inactive).
